Measurements as given in PubChem BioAssay AID1745857 (National Center for Advancing Translational Sciences (NCATS), 2022).
The campaign covered roughly 120,000 compounds. About 370 (0.31%) were called active. About 4% were inconclusive and are not listed. Shown is part of a subset that was picked to be rich in actives. A call without a number means that no potency is given here. A number with no mark means an inactive call. The call rests on the fitted dose curve.

Assay: Primary qHTS Assay for Foot and Mouth Disease Virus Antivirals against NCGC Sytravon and CBC Compound Libraries: Renilla Luciferase Signal; further: nearly all actives have a fitted effect of over 55% in size
Settings: FMDV replicon cells; series mostly up to 57.5 µM
Potency means the concentration at half of the fitted maximal effect.

SMILES | Potency | activity change, negative = inhibition
Cc1ccc(C)c(NC(NC(=O)c2cccc(Cl)c2)C(Cl)(Cl)Cl)c1 (stereo not drawn) | inactive | –
Cc1sc2nc(SCc3ccc(Cl)cc3)n(CCCN3CCOCC3)c(=O)c2c1C | inactive | –
Oc1c(Cl)cc(Cl)c(Cl)c1Cc1c(O)c(Cl)cc(Cl)c1Cl | 10000 nM (active) | –
O=C(CCC(=O)c1ccc(Cl)cc1)OCc1ccc(Cl)cc1Cl | inactive | –
COc1ccc(/C=C/c2nc3ccccc3o2)cc1OCC(C)C | inactive | –
CCn1c(C)cc(C(=O)Cn2nc(C)c(C)c(C#N)c2=O)c1C | inactive | –
Cc1cc2oc(=O)cc(CN3CCN(c4ccccc4)CC3)c2cc1O | inactive | –
COC(=O)CN1CCCC1c1ccsc1 (stereo not drawn) | inactive | –
CCCC(=O)Nc1nc2ccc(CCC(=O)NCc3cc(Br)ccc3OC)cc2s1 | inactive | –
COC(=O)Cc1csc(NC(=O)Cc2c(C)c3ccc(OC)cc3oc2=O)n1 | inactive | –
COc1cccc(CNC(=O)C2CCC(CNS(=O)(=O)c3cccs3)CC2)c1 (stereo not drawn) | inactive | –
CC1CCc2sc(N)c(C#N)c2C1 (stereo not drawn) | inactive | –
COc1ccc(CSc2nnc(C3CC3)n2C2CC2)cc1F | inactive | –
Cc1cc(C)cc(Nc2nc(NCc3ccco3)nc3c2cnn3-c2ccccc2)c1 | inactive | –
O=C(O)c1ccc(CNCc2ccco2)cc1 | inactive | –
CC(C)COc1ccc(/C=C(\C#N)C(=O)Nc2ccccc2C(=O)O)cc1 | inactive | –
Cc1nc2cc(NC(C(=O)Nc3ccc(F)cc3)c3ccccc3)ccc2o1 (stereo not drawn) | inactive | –
COC1CC(OC2CCC3(C=O)[C@H]4CCC5(C)C(C6=CC(=O)OC6)CCC5(O)[C@@H]4CCC3(O)C2)OC(C)C1O (stereo partly drawn) | 398 nM (active) | –
CS(=O)(=O)N(CC(=O)N1CCc2ccccc2C1)c1cc(C(F)(F)F)ccc1Cl | inactive | –
COCCn1c(C)cc(C(=O)CSc2nnc(-c3ccccc3OC)n2-c2ccc(Cl)cc2)c1C | – | -11.3% [at 1.06 µM]
O=C1CCSc2c1cccc2C(=O)NCc1ccccc1Cl | inactive | –
CC(/C=N/NC(=O)c1ccc(C)cc1)=C\c1ccccc1 | inactive | –
CCCCCCCCCOc1ccc(C(=O)c2ccccc2)cc1 | inactive | –

SMILES | Potency | activity change, negative = inhibition
Cn1c(=O)c2nc(SCC(=O)NCc3ccc(Cl)cc3)n(C)c2n(C)c1=O | inactive | –
CCCCn1c(=O)[nH]c(=O)c2c1nc(CSc1nnc(-c3ccco3)n1C)n2CC | inactive | –
CCN(CC)CCCNC(=O)C(=O)Nc1cccc2[nH]ccc12 | inactive | –
COC(=O)c1ccc(C(=O)NCc2ccccc2C)cc1 | inactive | –
NS(=O)(=O)c1ccc(NC(=O)COc2ncnc3ccc(Br)cc23)cc1 | inactive | –
CC1(C)CC(=O)C2=C(C1)N(Cc1ccccc1)C(CCC1CCCCC1)=NC2(C(F)(F)F)C(F)(F)F | inactive | –
CCCCS(=O)C1CCCCC1OC(=O)c1ccccc1 (stereo not drawn) | inactive | –
Cc1ccnc(NC(=O)CCc2ncc(-c3ccc(F)cc3F)o2)c1 | inactive | –
COC(=O)c1ccc(Cl)cc1NC(=O)Cn1c(=O)n(Cc2ccc(F)cc2)c(=O)c2ccccc21 | inactive | –
N#Cc1ccccc1COC(=O)c1ccccc1NCCO | inactive | –
CC(C)c1ccc2oc(=O)cc(CN3CCN(Cc4ccccc4)CC3)c2c1 | inactive | –
COc1ccc(-c2csc3c2NC(=O)CC3c2ccc(OCC(N)=O)c(OC)c2)cc1 (stereo not drawn) | 2820 nM (active) | –
CCC(Sc1nc2ncccc2[nH]1)C(=O)Nc1ccc(C)c(Cl)c1 (stereo not drawn) | inactive | –
O=C(CNS(=O)(=O)c1cccs1)N1CCN(c2ccccc2Cl)CC1 | inactive | –
CCOc1ccc(CCNC(=O)C(C)n2nc(C)n3c(cc4sccc43)c2=O)cc1OCC (stereo not drawn) | inactive | –
Cc1ccc(C(=O)O)cc1S(N)(=O)=O | inactive | –
C[C@@H](C(=O)N1CCN(c2ccccc2)CC1)n1cnc2ccccc2c1=O | inactive | –
CC(=O)Nc1ccc2oc(-c3cncc(Br)c3)nc2c1 | inactive | –
Fc1cccc(-c2nc(COc3ccc4ccc(C(F)(F)F)nc4c3)co2)c1 | inactive | –
Brc1ccc(/C=N/Nc2nc3ccccc3c3ccccc23)cc1 | inactive | –
O=C(CCc1ncc(-c2ccc(F)cc2)o1)NCC(c1ccccc1)N1CCCC1 (stereo not drawn) | inactive | –
Cc1c(-c2ccccc2)oc2c(C(=O)OCC(=O)C(C)(C)C)cccc2c1=O | inactive | –
CCOC(=O)CN1C(C(=O)c2ccccc2)=C(OC(=O)CC)c2ccccc2S1(=O)=O | inactive | –

SMILES | Potency | activity change, negative = inhibition
Cc1ccc(-c2noc(Cn3cnc(C#N)n3)n2)cc1F | inactive | –
O=C(NCc1cccnc1)C(=O)NCC(c1cccnc1)N1CCN(c2ccccc2)CC1 (stereo not drawn) | inactive | –
CC1CCN(S(=O)(=O)c2ccc3oc(=O)ccc3c2)CC1 | inactive | –
COC(=O)COc1ccc2c(C)c(CC(=O)OC)c(=O)oc2c1C | inactive | –
COc1cccc(CNC(=O)N2CCN(Cc3ccc(Br)s3)CC2)c1 | inactive | –
CCOC(=O)c1cnc(Nc2ccccc2)c2ccccc12 | inactive | –
COc1ccccc1N1CCN(C(CNC(=O)C(=O)NCc2ccc(C)cc2)c2cccnc2)CC1 (stereo not drawn) | 7080 nM (active) | –
O=C(Cc1cnc(-c2ccccc2F)s1)Nc1nccs1 | inactive | –
Cc1ccc(NC(=O)Cn2cc(/C=C3\NC(=O)NC3=O)c3ccccc32)cc1 | inactive | –
Cc1nn(Cc2ccc(F)cc2)c(C)c1NC(=O)c1noc2c1CCc1ccccc1-2 | inactive | –
O=C(NCc1ccc2c(c1)CCN2C(=O)c1ccccc1)c1ccccc1 | inactive | –
CCC(C)NC(=O)COc1ccc2c(C)cc(=O)oc2c1 (stereo not drawn) | inactive | –
COc1ccc(NC(C)=O)cc1NC(=O)/C=C/c1nc2ccccc2o1 | inactive | –
COc1ccccc1NC(=O)C(=O)NCC(c1cccnc1)N1CCN(c2ccccc2F)CC1 (stereo not drawn) | inactive | –
O=C(Cc1c[nH]c2ccccc12)N1CCN(C(=O)c2ccccc2)CC1 | inactive | –
O=C(CC1(O)C(=O)N(CN2CCOCC2)c2ccccc21)c1ccc2ccccc2c1 (stereo not drawn) | inactive | –
CCNc1c(NS(=O)(=O)c2ccc3c(c2)oc(=O)n3C)c(=O)oc2ccccc12 | inactive | –
O=C(Nc1cccc(-c2nc3cc(Cl)ccc3o2)c1)c1ccccc1 | inactive | –
CN1CC[C@H](c2c(O)cc(O)c3c(=O)cc(-c4ccccc4Cl)oc23)[C@H](O)C1 | 1000 nM (active) | –
CN(C)S(=O)(=O)c1cccc(C(=O)Nc2cccc(Oc3ccccc3)c2)c1 | inactive | –
COC(=O)CNC(=O)c1cc2occc2n1Cc1ccccc1 | inactive | –
O=C(NC1CCCCC1)c1ccc2c(c1)N(Cc1ccc(Cl)cc1)C(=O)c1ccccc1S2=O (stereo not drawn) | inactive | –
